Inconclusive results are not listed. A call without a number means that no potency is given here. Unmarked numbers belong to inactive results. Calls of active or inactive are those of the source. Calls follow the shape of the dose curve; as a rule, active = well fitted curve in the direction sought with a large enough effect; inconclusive = small, poorly fitted or top-dose-only effect, or another doubt; inactive = no such curve, though single readings can be large; an effect the other way counts as inactive or inconclusive.

Cytochrome P450 2C9 (Homo sapiens), sequence (P11712 whole entry, looked up): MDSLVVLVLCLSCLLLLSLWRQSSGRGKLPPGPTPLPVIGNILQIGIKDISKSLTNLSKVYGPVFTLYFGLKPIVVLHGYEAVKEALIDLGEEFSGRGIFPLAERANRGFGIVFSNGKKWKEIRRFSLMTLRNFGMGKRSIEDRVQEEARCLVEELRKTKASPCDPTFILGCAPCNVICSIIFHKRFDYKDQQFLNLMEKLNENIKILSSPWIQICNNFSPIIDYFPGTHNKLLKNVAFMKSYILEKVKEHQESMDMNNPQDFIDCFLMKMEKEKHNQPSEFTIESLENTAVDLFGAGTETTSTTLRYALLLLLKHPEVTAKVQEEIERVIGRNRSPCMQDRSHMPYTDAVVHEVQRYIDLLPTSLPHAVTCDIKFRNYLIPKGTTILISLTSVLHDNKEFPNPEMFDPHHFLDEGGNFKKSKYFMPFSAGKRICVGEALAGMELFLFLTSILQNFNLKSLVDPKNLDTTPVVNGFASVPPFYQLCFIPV

Test system in the first test: not listed separately
Put plainly: Cellular Toxicity (caspase-3) Hek293 (AID 664).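 Also: cells exposed to compound for 16 h at 37 °C before readout.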 Conditions: HEK293 caspase-3 activation, DMSO = 0%, 100 µM tamoxifen = 100%; at 92.2 µM (top of the series). The gist of the method: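 HEK293 cells in complete medium treated 16 h at 37 °C, then Caspase-Glo 3/7 luminescence read after 20 min at room temperature. Normalized to DMSO and 100 uM tamoxifen; AC50 from Hill fit of concentration-response.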
For `C=C1C(CCl)(CCl)C2(Cl)C(Cl)C(Cl)C1(Cl)C2(Cl)Cl` (stereo not drawn), the caspase-3 activation was 252% (active).

For `Nc1ccc(N=Nc2ccccc2)c(N)n1`, the caspase-3 activation is -7.28%.

As for `C[C@H](CCC(=O)O)[C@H]1CC[C@H]2[C@@H]3[C@H](O)C[C@@H]4C[C@H](O)CC[C@]4(C)[C@H]3C[C@H](O)[C@]12C`, the caspase-3 activation was -0.41%.

A further test concerns the target Cytochrome P450 2C9 (Homo sapiens) (UniProt P11712). Put plainly: qHTS Assay for Inhibitors and Substrates of Cytochrome P450 2C9 (AID 883). Also: nearly all actives have a fitted effect of over 60% in size. Also: potency is read from the fitted curve at half-maximal effect. Conditions: recombinant CYP2C9, luciferin-H luminescence, 60 min; series mostly up to 57.1 µM. The gist of the method: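 A luminogenic readout tracked human CYP2C9 (10nM) converting deoxyluciferin (100uM, at KM) in 25mM KPO4 during 60 min at 37C with regenerated NADPH. Values normalized to 57uM sulphaphenazole as complete inhibition.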
Take `O=C(O)Cc1cc(I)c(Oc2ccc(O)c(I)c2)c(I)c1`: the Potency is 5.01 µM (active).

With `Cc1cc(-c2ccc(N=Nc3ccc4c(S(=O)(=O)O)cc(S(=O)(=O)O)c(N)c4c3O)c(C)c2)ccc1N=Nc1ccc2c(S(=O)(=O)O)cc(S(=O)(=O)O)c(N)c2c1O`, the Potency is 7.94 µM (active).

In the case of `O=C(O)Cc1nn(Cc2ccc(Br)cc2F)c(=O)c2ccccc12`, the Potency result is “inactive”.

The target in the next test is Cytochrome P450 3A4 (Homo sapiens) (UniProt P08684). Kind of test: qHTS Assay for Inhibitors and Substrates of Cytochrome P450 3A4 (AID 884). Also: nearly all actives have a fitted effect of over 50% in size. Also: potency is read from the fitted curve at half-maximal effect. Particulars: recombinant CYP3A4, Luciferin-PPXE luminescence; series mostly up to 57.1 µM. Summed up: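 20 nM human CYP3A4 with 25 uM Luciferin-PPXE (at KM) in 200 mM KPO4, preincubated 10 min with compound; NADPH regeneration started a 60 min RT reaction. Luciferin detected by luminescence, normalized to 57 uM ketoconazole as full inhibition.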
Cytochrome P450 3A4 (Homo sapiens), sequence (P08684 whole entry, looked up): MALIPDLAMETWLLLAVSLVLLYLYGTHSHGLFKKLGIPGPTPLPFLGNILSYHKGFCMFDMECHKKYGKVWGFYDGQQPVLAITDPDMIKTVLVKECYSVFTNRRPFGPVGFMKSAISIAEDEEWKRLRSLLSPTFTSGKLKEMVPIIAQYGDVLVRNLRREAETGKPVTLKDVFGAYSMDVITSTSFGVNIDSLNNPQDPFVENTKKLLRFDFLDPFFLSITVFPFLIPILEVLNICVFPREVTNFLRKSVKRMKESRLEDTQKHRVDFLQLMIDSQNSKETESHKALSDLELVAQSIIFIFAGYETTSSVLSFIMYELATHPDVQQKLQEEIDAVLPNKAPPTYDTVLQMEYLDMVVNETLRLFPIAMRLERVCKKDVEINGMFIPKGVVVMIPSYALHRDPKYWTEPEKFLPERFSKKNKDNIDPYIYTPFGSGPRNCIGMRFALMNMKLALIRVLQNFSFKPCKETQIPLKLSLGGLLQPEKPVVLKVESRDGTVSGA
As to `C=C1C(CCl)(CCl)C2(Cl)C(Cl)C(Cl)C1(Cl)C2(Cl)Cl` (stereo not drawn), the Potency was 5.01 µM (active).

In the case of `C=CC(C)(O)CC/C=C(\C)CCC=C(C)C` (stereo not drawn), the Potency result was “inactive”.

Turning to `CC1CCC(NC(=O)N(CCCl)N=O)CC1` (stereo not drawn), the Potency entry was “inactive”.

`CC1CCCC(C)N1NC(=O)c1ccc(Cl)c(S(N)(=O)=O)c1` (stereo not drawn): the Potency result was “inactive”.

`NCC(O)CC(=O)O` (stereo not drawn): the Potency entry was “inactive”.

In the case of `CC(=O)[C@H]1CC[C@H]2[C@@H]3C=CC4=CC(=O)CC[C@@]4(C)[C@H]3CC[C@]12C`, the Potency result was “inactive”.

Regarding `COc1cc(S(C)=O)ccc1-c1nc2ncccc2[nH]1` (stereo not drawn), the Potency result was “inactive”.

For the compound `Cc1cc(-c2ccc(N=Nc3ccc4c(S(=O)(=O)O)cc(S(=O)(=O)O)c(N)c4c3O)c(C)c2)ccc1N=Nc1ccc2c(S(=O)(=O)O)cc(S(=O)(=O)O)c(N)c2c1O`, the Potency was 15.8 µM (active).

Turning to `CC(=O)N=c1sc(S(N)(=O)=O)nn1C`, the Potency entry was “inactive”.

As for `O=C(O)[C@H]1C(=CCO)O[C@H]2CC(=O)N12`, the Potency entry is “inactive”.

Take `Cc1c(O)c(=O)ccn1C`: the activity change, negative = inhibition was -11.6% [at 11.4 µM].

As for `CC(=O)Oc1cccc(C(=O)O)c1OC(C)=O`, the Potency entry is “inactive”.

`CCCCC[C@H](O)/C=C/[C@H]1[C@H](O)CC(=O)[C@@H]1C/C=C\CCCC(=O)O`: the Potency entry is “inactive”.

With `N#Cc1ccc2c(c1)N(CCCN1CCC(O)CC1)c1ccccc1S2`, the Potency result was “inactive”.

Regarding `CC(=O)Oc1cccc2c1C(=O)c1c(OC(C)=O)cc(C(=O)O)cc1C2=O`, the Potency result is “inactive”.

Turning to `O=C(O)[C@H]1CN(C/C=C/P(=O)(O)O)CCN1`, the Potency entry is “inactive”.

For the compound `CC(=O)Nc1ccc(OC(=O)c2ccccc2O)cc1`, the Potency entry is “inactive”.
